Assay results reported in the supplement of paper PMC6992640.
Structures can show the parent of a compound that is named as a salt. ± gives the standard deviation of the averaged measurements.

Key:
Experiment in all cases: cell viability (% of vehicle); higher = less cytotoxic
Details in all cases: 10 µM; 72 h
HCI01 = test system: HCI01 (cells of a triple-negative basal-like breast cancer xenograft)
HCI03 = test system: HCI03 (cells of an ER-positive luminal breast cancer xenograft)
HCI09 = test system: HCI09 (cells of a triple-negative luminal androgen receptor type breast cancer xenograft)
HCI11 = test system: HCI11 (cells of an ER-positive luminal breast cancer xenograft)
HCI13 = test system: HCI13 (cells of an ER-positive luminal breast cancer xenograft)
HCI16 = test system: HCI16 (cells of a triple-negative basal-like breast cancer xenograft)
UCD52 = test system: UCD52 (cells of a triple-negative basal-like breast cancer xenograft)
WHIM2 = test system: WHIM2 (cells of a triple-negative basal-like breast cancer xenograft)
WHIM30 = test system: WHIM30 (cells of a triple-negative basal-like breast cancer xenograft)
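Further: PDX cells carrying CMV promoter-driven luciferase, viability read as total photon flux per second by IVIS imaging following D-luciferin, vehicle control 0.1% DMSO.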

Row | SMILES | cell viability (HCI01) | cell viability (HCI03) | cell viability (HCI09) | cell viability (HCI11) | cell viability (HCI13) | cell viability (HCI16) | cell viability (UCD52) | cell viability (WHIM2) | cell viability (WHIM30)
1 | Cc1ccc(-c2ncc(Cl)cc2-c2ccc(S(C)(=O)=O)cc2)cn1 [Etoricoxib] | 107 ± 4.3 | 118 | 85.1 ± 16 | 79.9 | 96.7 ± 2.1 | 141 | 77.3 ± 3.4 | 143 ± 16 | 116 ± 13
2 | CNCC(O)c1ccc(O)c(O)c1 [L-Adrenaline] | 131 ± 58 | 137 | 142 ± 37 | 110 | 121 ± 32 | 138 | 112 ± 15 | 102 ± 7.6 | 162 ± 8.5
3 | C#C[C@]1(O)CC[C@H]2[C@@H]3CCC4=CCCC[C@@H]4[C@H]3C(=C)C[C@@]21CC [Desogestrel] | 94.9 ± 2.5 | 146 | 81 ± 11 | 87.2 | 41.5 ± 5.2 | 97.5 | 74.4 ± 2 | 64.2 ± 39 | 71.8 ± 53
4 | O=c1ncnc2[nH][nH]cc1-2 [Allopurinol] | 111 ± 8.6 | 132 | 94.3 ± 13 | 110 | 98.9 ± 12 | 103 | 84.5 ± 3.3 | 97.49 ± 0.5 | 122 ± 8.1
5 | COc1ccc2nc(S(=O)Cc3ncc(C)c(OC)c3C)[nH]c2c1 (configuration not stated) [Omeprazole] | 127 ± 30 | 149 | 94.2 ± 5.6 | 102 | 94 ± 3.6 | 121 | 138 ± 16 | 99.8 ± 23 | 192 ± 5.1
6 | COc1cc2nc(N3CCN(C(=O)C4COc5ccccc5O4)CC3)nc(N)c2cc1OC.CS(=O)(=O)O (configuration not stated) [Doxazosin Mesylate] | 116.9 ± 0.43 | 94.7 | 73.2 ± 34 | 83.3 | 103 ± 15 | 123 | 92.4 ± 14 | 62.6 ± 10 | 117 ± 13
7 | CC(C)NCC(O)COc1ccc(CCOCC2CC2)cc1.Cl (configuration not stated) [Levobetaxolol HCl] | 125 ± 30 | 104 | 112 ± 18 | 105 | 145 ± 15 | 127 | 109 ± 18 | 96.8 ± 13 | 114 ± 14
8 | COc1ccnc(C[S+]([O-])c2nc3cc(OC(F)F)ccc3[nH]2)c1OC (configuration not stated) [Pantoprazole] | 123 ± 15 | 133 | 102 ± 2.6 | 103 | 97.1 ± 2.1 | 108 | 130 ± 5.1 | 100 ± 7.9 | 130 ± 7.3
9 | Br.CN1CCCC1Cc1c[nH]c2ccc(CCS(=O)(=O)c3ccccc3)cc12 (configuration not stated) [Eletriptan HBr] | 91.4 ± 17 | 108 | 80.12 ± 0.74 | 86.1 | 83.7 ± 7.3 | 113 | 87 ± 9.9 | 83.3 ± 4.5 | 163 ± 24
10 | CN[C@H](CC(C)C)C(=O)N[C@H]1C(=O)N[C@@H](CC(N)=O)C(=O)N[C@H]2C(=O)N[C@H]3C(=O)N[C@H](C(=O)N[C@H](C(=O)O)c4cc(O)cc(O)c4-c4cc3ccc4O)[C@H](O)c3ccc(c(Cl)c3)Oc3cc2cc(c3O[C@@H]2O[C@H](CO)[C@@H](O)[C@H](O)[C@H]2O[C@H]2C[C@](C)(N)[C@H](O)[C@H](C)O2)Oc2ccc(cc2Cl)[C@H]1O [Vancomycin hydrochloride] | 125 ± 1.7 | 110 | 146 ± 38 | 92.4 | 195 ± 13 | 167 | 122 ± 7.7 | 107 ± 4.2 | 148 ± 22
11 | Cl.NC12CC3CC(CC(C3)C1)C2 [Amantadine HCl] | 136 ± 17 | 117 | 104 ± 1.4 | 98.7 | 120 ± 7.4 | 132 | 93.3 ± 2.1 | 107 ± 17 | 105 ± 1.4
12 | NNC(=O)c1ccncc1.Nc1ccc(C(=O)O)c(O)c1 [Pasiniazid] | 94.9 ± 11 | 111 | 127 ± 61 | 122 | 182 ± 9.2 | 83.7 | 95.1 ± 3.1 | 80.5 ± 33 | 133 ± 5.1
13 | O=C1CCC(C(=O)N2CSCC2C(=O)O)N1 (configuration not stated) [Pidotimod] | 93.1 ± 30 | 137 | 96.2 ± 5.1 | 96.7 | 132 ± 3.4 | 108 | 98.5 ± 9.8 | 90 ± 22 | 122 ± 2.3
14 | CC(CN1CC(=O)NC(=O)C1)N1CC(=O)NC(=O)C1.Cl (configuration not stated) [Dexrazoxane HCl (ICRF-187, ADR-529)] | 64.8 ± 50 | 134 | 107 ± 3.7 | 97.9 | 96.3 ± 1.9 | 84.2 | 96.1 ± 14 | 70.2 ± 19 | 114 ± 1.9
15 | CC(C)(O/N=C(\C(=O)N[C@@H]1C(=O)N2C(C(=O)[O-])=C(C[n+]3ccccc3)CS[C@H]12)c1csc(N)n1)C(=O)O [Ceftazidime] | 101 ± 17 | 98.6 | 97.7 ± 0.81 | 81.6 | 119 ± 8.4 | 149 | 120 ± 15 | 120 ± 3.6 | 99.7 ± 8.2
16 | O=C(NCC1CN(c2ccc(N3CCOCC3=O)cc2)C(=O)O1)c1ccc(Cl)s1 (configuration not stated) [Rivaroxaban] | 114 ± 11 | 119 | 89.9 ± 3.4 | 105 | 130 ± 15 | 94.8 | 85.2 ± 13 | 109 ± 9 | 117 ± 15
17 | Nc1ccc(S(=O)(=O)c2ccc(N)cc2)cc1 [Dapsone] | 114 ± 18 | 146 | 111 ± 3.1 | 116 | 118 ± 22 | 158 | 116 ± 4.3 | 115 ± 8.2 | 117 ± 10
18 | Nc1ccn(C2CCC(CO)O2)c(=O)n1 (configuration not stated) [Zalcitabine] | 90.1 ± 3.1 | 124 | 102 ± 5.5 | 93.5 | 91.99 ± 0.76 | 128 | 104 ± 10 | 85.08 ± 0.32 | 176 ± 35
19 | CC1CNCCCN1S(=O)(=O)c1cccc2cncc(F)c12.Cl.O.O (configuration not stated) | 100 ± 12 | 140 | 96.3 ± 9 | 70.9 | 82.6 ± 8.8 | 58.7 | 84.8 ± 4.2 | 92.75 ± 0.41 | 82 ± 2

Row | SMILES | cell viability (HCI01) | cell viability (HCI03) | cell viability (HCI09) | cell viability (HCI11) | cell viability (HCI13) | cell viability (HCI16) | cell viability (UCD52) | cell viability (WHIM2) | cell viability (WHIM30)
20 | Cl.O=c1n(CCCN2CCN(c3cccc(Cl)c3)CC2)nc2ccccn12 [Trazodone HCl] | 112 ± 11 | 123 | 95.5 ± 16 | 101 | 104 ± 9.6 | 148 | 89.05 ± 0.23 | 105 ± 23 | 192 ± 16
21 | CS(=O)(=O)c1ccc(C(O)C(CO)NC(=O)C(Cl)Cl)cc1 (configuration not stated) [Thiamphenicol] | 109 ± 26 | 104 | 85.8 ± 3.5 | 82.9 | 64.4 ± 4.1 | 103 | 84.7 ± 13 | 107 ± 29 | 122 ± 6.1
22 | Cn1nnc2c(C(N)=O)ncn2c1=O [Temozolomide] | 136 ± 12 | 125 | 105 ± 15 | 111 | 122 ± 17 | 136 | 97.8 ± 28 | 117 ± 5.3 | 107 ± 16
23 | Cc1ncc([N+](=O)[O-])n1CC(O)CCl (configuration not stated) [Ornidazole] | 94.9 ± 14 | 115 | 96 ± 7.9 | 83.2 | 111 ± 18 | 105 | 85.1 ± 4.3 | 88.1 ± 8.4 | 108 ± 10
24 | CN(CC=CC#CC(C)(C)C)Cc1cccc2ccccc12 [Terbinafine] | 105 ± 5.9 | 114 | 136 ± 70 | 108 | 111 ± 26 | 139 | 106 ± 3 | 73.1 ± 24 | 117 ± 3.4
25 | C[N+](C)(C)CC(=O)[O-] [Betaine] | 107 ± 33 | 140 | 103 ± 12 | 90.7 | 140 ± 1.5 | 116 | 106 ± 5.9 | 99.7 ± 16 | 90 ± 12
26 | O=C(O)c1cc(=O)[nH]c(=O)[nH]1 [Orotic acid] | 90.2 ± 12 | 100 | 88.5 ± 22 | 93.2 | 85.7 ± 3.8 | 120 | 93.6 ± 9.7 | 102.1 ± 0.24 | 76.6 ± 5.3
27 | O=N[O-].[Na+] [Sodium Nitrite] | 104 ± 6.4 | 95.5 | 90.5 ± 4.7 | 91.5 | 55.8 ± 2.9 | 108 | 84 ± 5.8 | 114 ± 17 | 116 ± 21
28 | O=P(O)(O)C(O)(Cn1ccnc1)P(=O)(O)O [Zoledronic Acid] | 134 ± 17 | 135 | 88.4 ± 13 | 172 | 75.2 ± 8.7 | 94.7 | 60.6 ± 1.4 | 68.7 ± 15 | 107 ± 21
29 | COc1cc2c(cc1OC)CC(=O)N(CCCN(C)CC1Cc3cc(OC)c(OC)cc31)CC2.Cl (configuration not stated) [Ivabradine HCl] | 105 ± 7.9 | 121 | 100 ± 19 | 114 | 99.3 ± 3.9 | 97.9 | 85.7 ± 11 | 93.2 ± 17 | 123 ± 5.3
30 | CN1CCN2c3ncccc3Cc3ccccc3C2C1 (configuration not stated) [Mirtazapine] | 66.7 ± 36 | 149 | 91.4 ± 1.8 | 103 | 118 ± 26 | 114 | 86.1 ± 2.4 | 87.6 ± 30 | 138 ± 17
31 | COc1ccccc1OCC(O)COC(N)=O (configuration not stated) [Methyocarbamol] | 148 ± 10 | 132 | 144 ± 44 | 108 | 109 ± 3.5 | 111 | 104 ± 8.4 | 104 ± 27 | 134 ± 2.3
32 | C[N+]1(C)CCC(OC(=O)C(O)(c2ccccc2)C2CCCC2)C1.[Br-] (configuration not stated) [Glycopyrrolate] | 110 ± 5.3 | 152 | 123 ± 51 | 99.3 | 117 ± 12 | 94.8 | 95.6 ± 5.1 | 100 ± 5.2 | 83.6 ± 6.5
33 | CC(C)NCC(O)COc1cccc2ccccc12.Cl (configuration not stated) [Propranolol HCl] | 109.73 ± 0.067 | 104 | 100 ± 15 | 84.5 | 97.8 ± 24 | 96.6 | 83.3 ± 4.4 | 83.3 ± 16 | 108 ± 7.8
34 | COc1cc2c(cc1Cc1cccc(Cl)c1F)c(=O)c(C(=O)O)cn2C(CO)C(C)C (configuration not stated) [Elvitegravir (GS-9137)] | 114 ± 56 | 86.7 | 41.2 ± 36 | 109 | 47.4 ± 7.1 | 124 | 77.8 ± 6.1 | 73.8 ± 7.4 | 159 ± 21
35 | c1ccc2[nH]c(-c3cscn3)nc2c1 [Thiabendazole] | 148 ± 9.3 | 160 | 82.8 ± 82 | 162 | 162 ± 8.2 | 119 | 167 ± 15 | 120 ± 13 | 102.2 ± 0.2
36 | C[N+]1(C)C2CCC1CC(OC(=O)C(O)c1ccccc1)C2.[Br-] (configuration not stated) [Homatropine Methylbromide] | 96.2 ± 1.2 | 97.6 | 89.8 ± 18 | 85.9 | 105 ± 5 | 114 | 104 ± 1.8 | 112 ± 8 | 50.8 ± 2.7
37 | Cl.NCCCC(N)(C(=O)O)C(F)F.O (racemic) [DL-α-Difluoromethylornithine (hydrochloride hydrate)] | 94.2 ± 12 | 94 | 92.3 ± 10 | 65.9 | 80.9 ± 5.2 | 99.2 | 85.3 ± 3.9 | 91.9 ± 5.5 | 97.1 ± 3.2
38 | Cc1nnc(NS(=O)(=O)c2ccc(N)cc2)s1 [Sulfamethizole] | 102 ± 17 | 119 | 91.2 ± 4.5 | 87 | 89.2 ± 14 | 114 | 81.2 ± 3.9 | 91.3 ± 4.2 | 88.3 ± 5
